The source of these data is PubChem BioAssay AID1721 (National Center for Advancing Translational Sciences (NCATS), 2009).

Structures are written as SMILES. The campaign covered roughly 290,000 compounds. About 1,100 (0.38%) were called active. A call without a number means that no potency is given here. This is one part of a sample in which actives are shown more often than they occur. Unmarked numbers belong to inactive results. The call rests on the fitted dose curve; in most records, active means well fitted inhibition curve with a large enough effect; inconclusive means small, poorly fitted or top-dose-only effect, or another doubt; inactive means no such curve, though single readings can be large or run the other way.
Potency means the concentration at half of the fitted maximal effect.

For this assay, the target named is Pyruvate kinase (Leishmania mexicana) (UniProt Q27686). In words: qHTS Assay for Inhibitors of Leishmania Mexicana Pyruvate Kinase (LmPK). Particulars: purified LmPK, Kinase-Glo ATP luminescence, 1 h; series mostly up to 57.5 µM. The source says: NIH Chemical Genomics Center [NCGC] Malcolm Walkinshaw, Hugh Morgan, Linda Gilmore University of Edinburgh, UK MLPCN Grant: 1 R03 MH085697-01 NCGC Assay Overview: Pyruvate kinase (L. Mexicana) (LmPK) enzyme was supplied as a highly purified (>95% pure) sulphate-free preparation from University of Edinburgh, UK and assayed for its ability to generate ATP from ADP using phosphoenolpyruvate (PEP) as a substrate. ATP generation was detected in a coupled reaction by luciferase-mediated luminescence, an ATP-dependent process. […] The enzyme was assayed at an intermediate level of activity to screen for both inhibitors and activators.
Sequence of Pyruvate kinase (Leishmania mexicana) (Q27686 whole entry, looked up): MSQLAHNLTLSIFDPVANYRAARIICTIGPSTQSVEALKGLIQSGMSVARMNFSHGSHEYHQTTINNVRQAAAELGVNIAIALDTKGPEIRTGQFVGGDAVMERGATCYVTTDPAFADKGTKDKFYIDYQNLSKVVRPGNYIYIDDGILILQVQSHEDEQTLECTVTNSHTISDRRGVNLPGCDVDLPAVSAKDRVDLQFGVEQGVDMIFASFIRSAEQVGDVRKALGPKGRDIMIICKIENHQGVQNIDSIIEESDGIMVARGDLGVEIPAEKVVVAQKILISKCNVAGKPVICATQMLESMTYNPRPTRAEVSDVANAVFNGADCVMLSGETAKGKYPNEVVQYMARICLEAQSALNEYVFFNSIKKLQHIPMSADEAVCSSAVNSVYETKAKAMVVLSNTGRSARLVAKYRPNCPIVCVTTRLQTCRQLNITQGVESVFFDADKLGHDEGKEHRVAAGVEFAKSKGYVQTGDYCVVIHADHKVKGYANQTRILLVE
NCGC Assay Protocol Summary: Three uL of enzyme mix (kept on ice) in assay buffer (50 mM Imidazole pH7.2, 50 mM KCl, 7 mM MgCl2, 0.01% Tween 20, 0.05% BSA) containing PEP (0.5 mM final concentration) and LmPK (0.1 nM final concentration) was dispensed into white solid bottom 1,536 well microtiter plates. 23 nL of compound were delivered by a pin tool and 1 uL of ADP mix in assay buffer (r.t; 0.1 mM final ADP concentration) was added. Plates were incubated at room temperature for 1 hour. Two uL of detection mix (Kinase-Glo, Promega; at 4 degree Celsius protected from light) was added and luminescence read by a ViewLux (Perkin Elmer) at 1 second exposure/plate. Data were normalized to the uninhibited and AC100 inhibition (no enzyme). To monitor activation, the first column contained a five-fold concentration of LmPK (0.5 nM).
(In general: Quantitative high-throughput screening tests each substance at several concentrations.)
As to `CCOc1ccc(NC(=O)COc2ccc(S(=O)(=O)N3CCCC3)cc2)cc1`, the Potency result was “inactive”.
With `N/C(=N\OC(=O)c1cc(-c2ccccc2)nc2ccccc12)c1ccncc1`, the Potency result is “inactive”.
For the compound `COc1cc(OC)cc(C(=O)OCC(=O)Nc2ccc(F)cc2F)c1`, the Potency entry is “inactive”.
In the case of `COc1ccc(NS(=O)(=O)c2ccc3oc(SCC(N)=O)nc3c2)cc1`, the Potency result was “inactive”.
For the compound `COc1ccc(C(=O)/C=C/Nc2ccccn2)cc1`, the Potency is 12.6 µM (active).
Consider `O=C(CN1CCCCCC1)Nc1ccc(Br)cc1[N+](=O)[O-]`, for which the Potency entry was “inactive”.
`N=c1oc2ccccc2cc1C(=O)N/N=C/c1ccccc1`: the Potency was 8.91 µM (active).
Regarding `Cc1cnc(NC(=O)c2ccc(Cl)nc2)s1`, the Potency entry was “inactive”.
Still for that read-out and setting: the entry for `CC1CC(C)CN(CCOc2cccc3ccccc23)C1` (stereo unspecified) is “inactive”.
As to `COc1ccccc1-n1c(-c2cc(-c3ccco3)[nH]n2)n[nH]c1=S`, the Potency was 3.55 µM (active).
For the compound `O=C(O)CCCCc1nc2ccccc2s1`, the Potency result was “inactive”.
`CCOC(=O)C1CCN(C(=O)C2CCCN(S(=O)(=O)c3ccc(OC)c(Cl)c3)C2)CC1` (stereo unspecified): the Potency entry is “inactive”.
Regarding `Cc1cc(S(=O)(=O)N2CCOCC2)ccc1OCC(=O)Nc1cccc(C(F)(F)F)c1`, the Potency result was “inactive”.
Still for that read-out and setting: the entry for `Cc1cc(-c2n[nH]c(=S)n2/N=C/c2ccco2)n[nH]1` is “inactive”; for `CC(C)(C)c1ccc(Cn2nnc3c(=O)[nH]c(C4CCCN(C(=O)c5ccco5)C4)nc32)cc1` (stereo unspecified) it is “inactive”; for `N/C(=N\OC(=O)c1ccc([N+](=O)[O-])cc1)c1ccccn1` it is 5.01 µM (active).
The same measure, in the same setting: the entry for `CC(C(=O)Nc1ccc(O)c(C(=O)O)c1)N1C(=O)/C(=C/c2cccs2)SC1=S` (stereo unspecified) is “inactive”; for `COCCc1nn2c(=O)cc(COC(=O)c3cc(OC)c(OC)c(OC)c3)nc2s1` it is “inactive”.
For the compound `Cc1cccc(N2CCN(S(=O)(=O)c3ccc4[nH]c(=O)c(=O)[nH]c4c3)CC2C)c1` (stereo unspecified), the Potency result was “inactive”.
On to `COc1ccc(OCc2n[nH]c(=S)n2N)cc1`, for which the Potency result was “inactive”.
The same measure, in the same setting: the figure for `Clc1ccc(-c2cc(-c3ccccn3)on2)c(Cl)c1` is 15.8 µM (active).
As to `O=C(NC1CCN(C(=S)Nc2ccc(Cl)cc2)CC1)C1CCCCC1`, the Potency result was “inactive”.
For the compound `COc1cccc(NC(=O)COc2cc(C)cc3oc(=O)cc(C)c23)c1`, the Potency result was “inactive”.
As for `S=c1[nH]nc(-c2ccc(Cl)cc2)n1CC1CCCO1` (stereo unspecified), the Potency result was “inactive”.
Regarding `CCn1c(CSCc2c(Cl)cccc2Cl)n[nH]c1=S`, the Potency is 15.8 µM (active).
Same read-out and setting: as for `O=C(O)C1CCCN1C1=NS(=O)(=O)c2ccccc21` (stereo unspecified), the entry is “inactive”.
`Cc1cc(-c2n[nH]c(=S)n2-c2ccc(C)c(C)c2)no1`: the Potency entry was “inactive”.
Turning to `COc1ccc(OCC(=O)Nc2ccc(NC(=O)c3ccco3)c(C)c2)cc1`, the Potency result is “inactive”.
Regarding `CCCCNC(=O)N(O)C1N(/N=C/c2ccccc2O)C(=S)SC1(C)C` (stereo unspecified), the Potency entry was “inactive”.
For the compound `N=c1oc2ccccc2cc1C(=O)NCc1ccccc1`, the Potency result was “inactive”.
Turning to `CC(=O)C1=C(C)NC(=O)NC1c1ccc2c(c1)OCO2` (stereo unspecified), the Potency result was “inactive”.
Regarding `COc1ccc(S(=O)(=O)NCCCCOc2ccc(Cl)cc2)cc1`, the Potency entry is “inactive”.
Consider `COc1ccc2oc(=O)c(C(=O)N3CCCC3)cc2c1`, for which the Potency result was “inactive”.
Still for that read-out and setting: as for `Cc1cc(C2=NNC(=Nc3ccc(S(=O)(=O)N4CCOCC4)cc3)SC2)c(C)n1CC1CCCO1` (stereo unspecified), the entry is “inactive”; as for `COc1ccc(-c2cn3ccc(C)cc3n2)cc1`, 8.91 µM (active); as for `Cc1ccc(/C=N/NC(=O)c2cc3ccccc3cc2O)o1`, “inactive”.
Take `CN(Cc1nc2ccccc2s1)C(=O)c1ccc(F)cc1`: the Potency entry is “inactive”.
In the case of `O=C(NCc1ccccc1)C1CCN(C(=O)Cc2ccccc2)CC1`, the Potency result is “inactive”.
In the case of `CC(=O)N(C1=C(Cl)C(=O)c2ccccc2C1=O)c1ccc(C(=O)O)cc1`, the Potency is 4.47 µM (active).
The same measure, in the same setting: as for `CCOC(=O)c1cc(S(=O)(=O)NCCc2ccc(OC)c(OC)c2)cn1C`, the entry is “inactive”; as for `COc1cc(CO)ccc1OCC(=O)Nc1cccc2ccccc12`, “inactive”; as for `COCCn1cnc2c1c(=O)n(Cc1ccc(Br)cc1)c(=O)n2Cc1ccccc1`, “inactive”.
Regarding `CCn1c(SCC(=O)NC2CCCC2)nnc1-c1ccoc1C`, the Potency result was “inactive”.
`O=C(CCc1ccccc1)Nc1ncc([N+](=O)[O-])s1`: the Potency result is “inactive”.
Still for that read-out and setting: the entry for `CCCn1c(C2CCCN2c2nc(-c3ccc(OC)cc3)cs2)nc2ccccc21` (stereo unspecified) is “inactive”; for `CC1(C(=O)NNC(=S)NCC2CCCO2)CC1(Cl)Cl` (stereo unspecified) it is “inactive”.
On the same count and under the same terms, the entry for `COc1ccc(C(=O)NC2CC(C)(C)NC(C)(C)C2)cc1OC` is “inactive”; for `O=C(C1CCCN(S(=O)(=O)c2ccccc2)C1)N1CCN(c2ccc(F)cc2)CC1` (stereo unspecified) it is “inactive”.
Take `COc1ccc(OC)c(-n2c(-c3ccn[nH]3)n[nH]c2=S)c1`: the Potency was 20 µM (active).
Still for that read-out and setting: as for `COc1cc(SC)ccc1C(=O)NCCOc1ccccc1Cl`, the entry is “inactive”; as for `O=C(Cc1cccs1)Nc1nnc(C2CC2)s1`, “inactive”.
As to `C[C@H]1Cc2c(-c3ccccc3)nc3c(c2CO1)CN(S(=O)(=O)c1ccc(Cl)c2nonc12)CC3`, the activity change, negative = inhibition was 1.27% [at 11.5 µM].
Take `O=C(CN(CC1CCCO1)C(=O)CNS(=O)(=O)c1ccc(Cl)cc1)NCc1ccccc1` (stereo unspecified): the Potency result is “inactive”.
As for `COc1ccc(C(=O)Nc2ccc(F)cc2F)cc1`, the Potency is 14.1 µM (active).
Regarding `COc1ccc(OC)c(-n2c(=S)[nH]c3cc(C(=O)N4CCCCC4)ccc3c2=O)c1`, the Potency result was “inactive”.
As to `COc1ccc(-c2n[nH]c(C)c2-c2ccc(OC)c(OC)c2)c(O)c1`, the Potency entry was “inactive”.
Take `CC(=O)Nc1ccc(NS(=O)(=O)c2ccc3c(c2)NC(=O)CC(=O)N3)cc1`: the Potency entry is “inactive”.
Consider `O=C(Nc1ccc(Cl)cn1)c1ccc2c(c1)OCCO2`, for which the Potency is 28.2 µM (active).
`CSCCC(NS(=O)(=O)c1ccccc1F)C(=O)N1CC=C(c2ccccc2)CC1` (stereo unspecified): the Potency entry is “inactive”.
With `Cc1nc2cc3c(cc2s1)OCO3`, the Potency entry was “inactive”.
`O=C(NCc1ccccc1Cl)C1CCN(c2ncnc3c2nc2n3CCCCC2)CC1`: the Potency result was “inactive”.
As to `COc1cc(C(C)=O)ccc1OC(=O)CN1C(=O)c2ccccc2C1=O`, the Potency result is “inactive”.
Regarding `c1ccc(-c2cc(-c3ccccc3)[nH]n2)cc1`, the Potency result is “inactive”.
In the case of `S=c1[nH]nc(-c2cc(-c3ccsc3)n[nH]2)n1-c1ccccc1`, the Potency is 10 µM (active).
With `Cc1onc(C(=O)Nc2ccc3c(c2)OCO3)c1[N+](=O)[O-]`, the Potency result was “inactive”.
With `CC(C)(C)C1C/C(=C/c2ccco2)C(=O)/C(=C/c2ccco2)C1` (stereo unspecified), the Potency entry is “inactive”.
As for `CCCCc1nc2cc(C(=O)N3CCCCC3CCO)ccc2o1` (stereo unspecified), the Potency entry was “inactive”.
As to `O=C(/C=C/NCc1ccc(F)cc1)c1ccccc1`, the Potency entry was “inactive”.
For `Cc1occc1C(=O)Nc1cccc(Cn2cccn2)c1`, the Potency result is “inactive”.
Turning to `Cn1cc([N+](=O)[O-])c(C(=O)Nc2cnn(Cc3ccc(F)cc3)c2)n1`, the Potency result is “inactive”.
For `Cc1nc2ccc(C(=O)N/N=C/c3ccc(O)cc3)cc2[nH]1`, the Potency result is “inactive”.
